Where “and” joins values, the source holds several entries; their conditions need not be identical. Identical values can stand only once. Among all 34,000 compounds or so, about 290 (0.85%) showed an effect of 50% or more. This excerpt belongs to a sample that is enriched for strong results.
System: Plasmodium falciparum
Experiment: Plasmodium falciparum sporozoite viability assay
Format: functional, organism-based
Parameters: scale not given: in the data most compounds retested in dose-response had high values

| SMILES | Percent Effect (10 mM as filed; unlikely as a test dose) | Percent Effect [%] |
| --- | --- | --- |
| COc1cccc(-c2noc(C3CCN(CC4CCCCC4)C3)n2)c1.Cl (stereo not given) | -10.94% and -15.38% and -3.133% |  |
| CCc1n[nH]c(C(=O)NCCn2nccc2C)c1C | 28.41% and 66.23% and 77.05% |  |
| Cc1nccn1C1CCCN(C(=O)c2ccc(-n3cccn3)nc2)C1 (stereo not given) |  | -4.8 |
| Cc1nc(-c2ccsc2)sc1C(=O)N1CCn2c(C)nnc2C1 |  | 4.116 |
| Cn1cc(-c2cnc(N3CCOCC3)nc2)cc1C(=O)N1CCOCC1 | -17.52% and -24.5% and -14.42% |  |
| c1ccc2oc(CN3CCCC3c3noc(C4CC4)n3)nc2c1 (stereo not given) |  | 8.668 |
| CCn1ccc(C(=O)N2CCOC(c3nc(-c4cccs4)no3)C2)n1 (stereo not given) | -10.26% and 14.68% and 1.172% |  |
| c1cc(-c2noc([C@@H]3Cc4nc[nH]c4CN3)n2)ccn1 | -0.1591% and 11.18% |  |
| O=C(O)C(F)(F)F.O=C(c1ccsc1)N1C[C@@H]2CCN(c3cccnc3)C[C@@H]2C1 |  | 9.933 |
| Fc1cccc(-c2nc(CN3CCCC3Cn3cccn3)co2)c1 (stereo not given) |  | 3.787 |
| Cc1cccc(CN2CCCn3c(nnc3CN3CCCC3=O)C2)n1.O=C(O)C(F)(F)F |  | -1.313 |
| CN(C)CC(=O)N1CCC2(CC1)COc1ccccc1S(=O)(=O)N(C)C2 |  | -1.316 |
| CCOc1ccc(CC(=O)N2CCCC(n3nc(C)nc3C)C2)cc1 (stereo not given) |  | -2.342 |
| O=C(c1[nH]nc(C2CC2)c1Cl)N1CCN(C2CC2)CC1 | -13.62% and -21.71% |  |
| Cc1ccnn1-c1ccc(C(=O)N2CCCC(n3ccnc3)C2)cc1 (stereo not given) |  | 2.837 |
| CN(C)C(=O)N1CCN(Cc2cnc(-c3ccsc3)s2)CC1 |  | -10.41 |
| CCC1CN(C(=O)c2ccc(O)cn2)CCC(=O)N1Cc1ccccc1 (stereo not given) | 75.08% and 82.46% |  |
| CSc1ccccc1C(=O)Nc1ccc(OC2CCN(C)CC2)cc1 | 86.05% and 73.83% and 74.05% |  |
| Cn1cc(CCNC(=O)CCc2ccc3c(c2)OCO3)cn1 |  | 0.08354 |
| CCCc1cc(NC(=O)c2cc(N3CCNC3=O)c(F)cc2F)n[nH]1 |  | -27.19 |
| CC(C1CC1)N(C)C(=O)c1cnc(-c2ccc3c(c2)OCO3)s1 (stereo not given) | 53.72% and 75.58% and 50.81% |  |
| COCCOc1ncccc1NCc1nc2ccccc2n1C | 12.39% and -0.3581% and 11.74% |  |
| c1ccc(-c2noc([C@@H]3Cc4nc[nH]c4CN3)n2)cc1 | 8.153% and 22.58% |  |
| Cc1cnn(CC2CCCN2C(=O)Cc2c(C)noc2Cl)c1 (stereo not given) |  | 8.684 |
| COc1ccc2c(c1)c(-c1nc(N(C)C)ncc1CN)cn2C |  | 23.78 |
| COCCN(C(=O)c1cnccn1)c1nc2c(s1)CCc1c-2cnn1C |  | -10.14 |
| CC(C)NC(=O)c1csc(NC2CC2)n1 |  | -5.904 |
| COC(=O)CSCc1noc(-c2ccc(Cl)cc2)n1 | 72.7% and 74.65% |  |

| SMILES | Percent Effect (10 mM as filed; unlikely as a test dose) | Percent Effect [%] |
| --- | --- | --- |
| CN(Cc1nnc(-c2ccco2)o1)Cc1nc2c(s1)CCCC2 | -11.23% and -0.3712% and 0.4353% |  |
| CC(C)(C)c1cn2nc(N3CCOC(Cn4cncn4)C3)sc2n1 (stereo not given) |  | 8.052 |
| Cc1cc(CN(C)C(=O)c2ccc(N(C)C)nc2)no1 |  | 3.089 |
| NC(=O)C1CN(c2ccc(Br)cn2)CCO1 (stereo not given) | -39.17% and -33.44% |  |
| c1ccn2c(C3CCCN3Cc3nc(C4CC4)no3)nnc2c1 (stereo not given) |  | -1.432 |
| CC(O)CN1CCN(Cc2csc(-c3ncccn3)n2)CC1 (stereo not given) | 68.95% and 42.73% and 61.03% |  |
| COc1ccc(CN(C)c2ccc(-c3nccn3C)nn2)cc1OC | 63.95% and 77.57% |  |
| Cn1cc(CN2CCC3(CC2)CC(Nc2nccs2)CO3)cn1.O=C(O)C(F)(F)F (stereo not given) |  | 18.81 |
| CCn1cc(CNc2ccc(N(C)CCOC)cn2)cn1 | 4.885% and 7.278% |  |
| Cc1cc(C)n(C(=O)Cn2nc(C)c(I)c2C)n1 |  | -1.053 |
| CO[C@H]1C[C@@H](O)C12CCN(C(=O)NCc1ccco1)CC2 |  | 8.391 |
| CCOc1ccc(-c2cc(=O)n3c(n2)CCCCC3)cc1 |  | -4.121 |
| Brc1cccc(-c2nnc(CNCCn3cccn3)o2)c1 |  | 2.399 |
| CC(C)(C)n1ncc2c(=O)n(CC(=O)NCc3ccccc3Cl)cnc21 | 89.9% and 78.88% |  |
| CC(=O)N1CCCN(C(=O)NCc2ccc(-c3ccn[nH]3)cc2)CC1 |  | 9.841 |
| CC(C)Oc1ccc2c(NC(=O)[C@H](C)O)nn(CC(F)(F)F)c2c1 | -22.23% and -11.46% |  |
| Cc1cccc(NC2CCN(C(=O)Nc3cc(F)cc(F)c3)CC2)n1 | -0.7988% and 3.277% and 6.003% |  |
| CNc1cc(C)nc(N2C[C@H](NC(=O)C3CCOCC3)[C@@H](C3CC3)C2)n1 | -9.822% and -7.832% and -7.881% |  |
| CCn1c(N)nc2cc(C(=O)NCCc3ccccc3F)cnc21 | 83.82% and 65.98% |  |
| Cc1cc(NC(=O)c2ccc(CN3CC[C@H](O)C3)cc2)ccc1F | 96.75% and 98.24% |  |
| CCn1ncc2c1CCCC2NCc1ccc2c(c1)OCCO2 (stereo not given) | 33.22% and 25.15% |  |
| CCc1nc(-c2cccc(C(=O)O)c2)no1 |  | 7.751 |
| CCc1ccc(C(=O)Nc2cccc(CN3CCCC3C(N)=O)c2)cc1 (stereo not given) |  | -39.95 |
| CC(C)N(C)[C@@H]1CCN(S(C)(=O)=O)[C@H]1Cc1ccccc1 |  | 3.466 |
| CN(C)CCNC(=O)C1Cc2nc(-c3ccccc3)sc2N1CC1CC1.O=C(O)C(F)(F)F (stereo not given) | 63.41% and 51.04% and 49.77% |  |
| Cc1n[nH]c(C2CN(C(=O)c3cc4c(s3)CCC4)CCO2)n1 (stereo not given) | -3.516% and -12.52% and -10.81% |  |
| CN(C)c1ccc(C(=O)N2CCC(c3cc4ncccc4[nH]3)CC2)cc1 |  | -1.989 |

Source: ChEMBL document CHEMBL3988442, “University of Dundee, Small-Polar-MMV Screening Library” (2021)
